Values joined by “and” are separate entries in the source; they are usually repeats but may differ in a detail not shown here. Identical values can stand only once. Compounds without any hit were thinned out: in the full panel of roughly 83,000, 20% have a hit.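 Growth was measured after 48 h exposure to one concentration of compound in 96-well plates. Values under 10 count as active.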 Active and inactive are the calls of the source.
Legend:
Experiment in all cases: NCI-60 one-dose screen, 48 h (100 = growth as untreated, 0 = no growth, -100 = all killed)
[1] = tested on: MCF7 breast
[2] = tested on: BT-549 breast; conditions: 10 µM unless noted
[3] = tested on: MDA-MB-435 melanoma; conditions: 10 µM unless noted
[4] = tested on: HCT-116 colon; conditions: 10 µM unless noted
[5] = tested on: HCC-2998 colon; conditions: 10 µM unless noted
[6] = tested on: KM12 colon; conditions: 10 µM unless noted

| Compound | growth ([1]; 100 µM) | growth [2] | growth [3] | growth ([1]; 10 µM) | growth [4] | growth [5] | growth [6] |
| --- | --- | --- | --- | --- | --- | --- | --- |
| CC1CCC2(NC1)OC1CC3C4CCC5CC(OC6OC(CO)C(OC7OC(CO)C(O)C(OC8OCC(O)C(O)C8O)C7OC7OC(CO)C(O)C(O)C7O)C(O)C6O)CCC5(C)C4CCC3(C)C1C2C (centres undefined) | -86% (active) and -100% (active) |  |  |  |  |  |  |
| COc1ccccc1/C=C(/C)[N+](=O)[O-] |  | 83.6% (inactive) and 101% (inactive) | 79.2% (inactive) and 105% (inactive) | 7.37% (active) and 105% (inactive) | 44% (inactive) and 98.6% (inactive) | 103% (inactive) and 99% (inactive) | 70% (inactive) and 99.8% (inactive) |
| CCC1(O)CC(OC2CC(N(C)C)C(OC3CC4OC5CC(=O)C(C)OC5OC4C(C)O3)C(C)O2)c2c(cc3c(c2O)C(=O)c2c(O)ccc(O)c2C3=O)C1C(=O)OC (centres undefined) |  | -76.3% (active) | -94.1% (active) | 2.21% (active) | -2.93% (active) | -89.9% (active) | -55.3% (active) |
| Oc1cc[c]([Hg][Cl])cc1 |  | 128% (inactive) | 96% (inactive) | 50.5% (inactive) | 91% (inactive) | 114% (inactive) | 97.4% (inactive) |
| CC1=C(CO)C2=C(C)C3(CC3)[C@@](C)(O)C(=O)C2=C1 |  | -55.8% (active) | 10.7% (inactive) | 8.34% (active) | 2.68% (active) | -76.7% (active) | 12.4% (inactive) |
| CC[C@@]1(O)C[C@H](OC2CC(N(C)C)C(O)C(C)O2)c2c(O)c3c(c(O)c2[C@H]1OC1CC(N(C)C)C(O)C(C)O1)C(=O)c1cccc(O)c1C3=O (some centres undefined) |  | -61.3% (active) | -86% (active) | -8.26% (active) | -3.79% (active) | -83.6% (active) | -50.3% (active) |
| Cc1ccc(C(=O)OC(C(=O)O)C(OC(=O)c2ccc(C)cc2)C(=O)O)cc1 (centres undefined) (tested in a mixture with another compound) |  | 17.5% (inactive) | 51.3% (inactive) | 14.3% (inactive) | 22.1% (inactive) | 73% (inactive) | 58.9% (inactive) |
| CCC(=O)OC1CCn2c1nc1c2C(=O)C(C)=C(N2CC2)C1=O (centres undefined) |  | -79.1% (active) | -83.6% (active) | -15.6% (active) | 1.09% (active) | -52.9% (active) | -35.1% (active) |
| CC(=O)O[C@H]1C[C@@H]2OC3C=C(C)CCC3(C)[C@@]1(C)[C@@]21CO1 (some centres undefined) |  | -28.8% (active) and -11.6% (active) | -21.1% (active) and -27.5% (active) | -0.46% (active) and -15% (active) | -22.5% (active) and -18.6% (active) | -27.6% (active) and -20.3% (active) | -21.9% (active) and -43% (active) |
| CC[n+]1c(-c2ccccc2)c2cc(N)ccc2c2ccc(N)cc21 |  | -35.7% (active) | -36% (active) |  | 13.8% (inactive) | 6.95% (active) | 7.69% (active) |
| COc1cccc2c1cc([N+](=O)[O-])c1c(C(=O)O)cc3c(c12)OCO3 | 15.3% (inactive) and 2.6% (active) | 91.7% (inactive) and 102% (inactive) | 93.1% (inactive) and 100% (inactive) | 38.2% (inactive) and 94% (inactive) | 72.4% (inactive) and 92.3% (inactive) | 47.7% (inactive) and -1.44% (active) | 84.6% (inactive) and 99.1% (inactive) |
| COC1=C(C)C(=O)C2=C(C1=O)C(CO)N1C(C#N)C3CC4C(C1C2N1CCOC41)N3C (centres undefined) |  | -64.3% (active) | -64.2% (active) | -0.551% (active) | -33.7% (active) | -87.3% (active) | -60.8% (active) |
| CN1CCN(c2ccc([N+](=O)[O-])c3no[n+]([O-])c23)CC1 |  | -64.6% (active) | -82.2% (active) | -49.3% (active) | -66.5% (active) |  | -82.8% (active) |
| NCCc1ccc(OCc2ccccc2)c(OCc2ccccc2)c1 |  | 89.4% (inactive) | 88.1% (inactive) | 69.9% (inactive) | 61.8% (inactive) | 34.6% (inactive) | 80.7% (inactive) |
| C[C@H]1CCC/C=C/[C@@H]2C[C@H](O)C[C@H]2[C@H](O)/C=C/C(=O)O1 |  | 2.5% (active) | 0.489% (active) | -11.9% (active) | -70.8% (active) | -49.5% (active) | -59.8% (active) |
| Cc1cc(N=Nc2ccccc2C)ccc1N |  | 69.7% (inactive) | 82.9% (inactive) | 58.7% (inactive) | 78.1% (inactive) |  | 78.2% (inactive) |

From PubChem BioAssay (NCI)
